The source made the active and inactive calls. The call rests on the fitted dose curve; in most records, active means well fitted curve in the direction sought with a large enough effect; inconclusive means small, poorly fitted or top-dose-only effect, or effect the other way, or another doubt; inactive means no such curve, though single readings can be large or run the other way.

This experiment is described as follows: qHTS of Nrf2 Activators: LOPAC Validation (AID 624149). The conditions noted are these: Nrf2/ARE reporter cell assay; series mostly up to 46.1 µM. The source says:
Many diseases have some form of oxidative stress injury and ties to inflammation, causing a host of problems for the patient. The antioxidant response element (ARE) plays an important role in alleviating the harmful effects of oxidative stress. The antioxidant response element (ARE) is a transcriptional regulatory element involved in the activation of genes coding for a number of antioxidant proteins and detoxifying enzymes. These enzymes work in concert to protect tissues from oxidative insults and chemical toxicities in human hepatocytes and immune cells. The protective effects of ARE activation are primarily triggered through Nrf2 (NF-E2-related factor) binding to and activating AREs. It is known that Nrf2 controls the production of over 250 antioxidant and detoxification proteins (Hu et al., 2006), thereby protecting tissues by increasing cellular antioxidant content and suppressing inflammatory signaling pathways. The transcription factor Nrf2 is a central link between oxidative chemicals, such as phenolic antioxidants and electrophilic compounds, and the activation of ARE. Nrf2 levels are constitutively low as a consequence of its interaction with Keap1, which targets its degradation (Zipper and Mulcahy, 2002). Electrophiles react with key cysteine residues in Keap1, releasing Nrf2 and allowing its translocation to the nucleus. Once within the nucleus, Nrf2 complexes with coactivators such as p300, and binds to the AREs to induce gene transcription of cytoprotective enzymes, resulting in the prevention of toxicity. Activation of Nrf2 protects tissues by increasing cellular antioxidant content and suppressing inflammatory signaling pathways. Identifying novel and potent Nrf2 activators by using the AREc32 cell line to detect ARE activation by small molecules will lead to the identification and development of probes to study protective pathways in multiple tissues. These specific probes are essential to study the ARE pathway, and eventually to determine whether this pathway does activate genes that could protect against a host of diseases, including cardiovascular diseases, obesity, diabetes, Alzheimer's, and Parkinson's disease.
This project's aim is to identify novel and potent Nrf2 activators by using the AREc32 cell line to detect ARE activation by small molecules, which will lead to the identification and development of probes to study the ARE pathway.
NIH Chemical Genomics Center [NCGC]
NIH Molecular Libraries Probe Centers Network [MLPCN]
Assay Submitter (PI): Curtis Klaassen, University of Kansas Medical Center
5 uL of 1000 cells/well of AREc32_Fluc cells are seeded into 1536-well plate in OPTI-MEM medium with 5% FBS. The plates are incubated overnight at 37 deg C with 5% CO2. Then through pin tool transfer, 23 nL of compounds are added to each well before a 24 hr incubation at 37 deg C with 5% CO2. After the addition of 2.5 uL of Steady-Glo. the plates are kept at RT for 30 min, before they are read on the ViewLux
On the technique in general: Quantitative high-throughput screening tests each substance at several concentrations.
Regarding `C#CCN(C)CCCOc1ccc(Cl)cc1Cl`, the compound was classed as inactive.

Regarding `NCCCNCCSP(=O)(O)O`, the result was inactive. Take `NC(N)=N/N=C/c1c(Cl)cccc1Cl`: the outcome was inactive.

As for `Cc1nc2sccn2c(=O)c1CCN1CCC(=C(c2ccc(F)cc2)c2ccc(F)cc2)CC1`, the call was inactive. For `NS(=O)(=O)c1cc2c(cc1Cl)NC(C1CC3C=CC1C3)NS2(=O)=O` (stereo not given) the value was “inactive”; for `NC(=O)c1cn(Cc2c(F)cccc2F)nn1`, “inactive”. For `CC(=O)[C@@]1(O)CC[C@H]2[C@@H]3CCC4=CC(=O)CC[C@]4(C)[C@H]3CC[C@@]21C`, the compound was classed as inactive. As for `CN(C)C(=O)Oc1ccc[n+](C)c1`, the entry is “inactive”; as for `COc1cc2c(cc1OC)-c1cc(=Nc3c(C)cc(C)cc3C)n(C)c(=O)n1CC2`, “inactive”. As for `CC[N+](C)(C)c1cccc(O)c1`, the compound was classed as inactive. As for `COc1ccc(CCN(C)CCCC(C#N)(c2cc(OC)c(OC)c(OC)c2)C(C)C)cc1OC` (stereo not given), the entry is “inactive”. As for `c1cc(CN2CCCCC2)cc(OCCCNc2nc3ccccc3s2)c1`, the entry is “inactive”; as for `CCCCNc1ccc(C(=O)OCCN(C)C)cc1`, “inactive”. As for `CCCC(C(=O)OCCN(CC)CC)(c1ccccc1)c1ccccc1`, the entry is “inactive”.

Turning to `c1cnc(N2CCN(Cc3ccc4c(c3)OCO4)CC2)nc1`, the compound was classed as inactive.

Turning to `COc1cc(C(=O)OCCCN2CCCN(CCCOC(=O)c3cc(OC)c(OC)c(OC)c3)CC2)cc(OC)c1OC`, the compound was called inactive. With `COC(=O)[C@@H](N)Cc1ccc(O)c(O)c1`, the compound was classed as inactive. For `Cc1nnc(SCC2=C(C(=O)O)N3C(=O)[C@@H](NC(=O)Cn4cnnn4)[C@H]3SC2)s1` the value was “inactive”. For the compound `CCc1cccc(N(C)C(N)=Nc2cccc3ccccc23)c1`, the compound was classed as inactive. For `NC(Cc1ccc(Cl)cc1)C(=O)O` (stereo not given) the value was “inactive”; for `CCCNC(C)C(=O)Nc1ccccc1C` (stereo not given), “inactive”. As for `COCCCC/C(=N\OCCN)c1ccc(C(F)(F)F)cc1`, the entry is “inactive”; as for `COc1ccc([C@@H]2Sc3ccccc3N(CCN(C)C)C(=O)[C@@H]2OC(C)=O)cc1`, “inactive”. In the case of `CC(=O)OCC1=C(C(=O)O)N2C(=O)[C@@H](NC(=O)Cc3cccs3)[C@H]2SC1`, the compound was classed as inactive.

For the compound `C=CCc1ccccc1OCC(O)CNC(C)C` (stereo not given), the call was inactive.

Take `CO[C@@]1(NC(=O)CSCC#N)C(=O)N2C(C(=O)O)=C(CSc3nnnn3C)CS[C@@H]21`: the result was inactive. As for `CCOC(=O)c1cnc2c(cnn2CC)c1NN=C(C)C`, the entry is “inactive”. For `CNCCC(Oc1ccccc1OC)c1ccccc1` (stereo not given), the call was inactive. Take `CCO/C([O-])=N/c1c[n+](N2CCOCC2)no1`: the compound was classed as inactive. For `Cc1ccc(Cl)c(Nc2ccccc2C(=O)O)c1Cl` the value was “inactive”; for `CCCOc1ccccc1-c1nc2n[nH]nc2c(=O)[nH]1`, “inactive”; for `Nc1c2c(nc3ccccc13)CCCC2O` (stereo not given), “inactive”. For the compound `CN(C)C/C=C(/c1ccc(Br)cc1)c1cccnc1`, the call was inactive. For `CC(C)[N+](C)(CCOC(=O)C1c2ccccc2Oc2ccccc21)C(C)C` the value was “inactive”; for `C[C@H](CS)C(=O)N1CCC[C@H]1C(=O)O`, “inactive”; for `COc1ccc2c(c1OC)C(=O)O[C@@H]2[C@H]1c2c(cc3c(c2OC)OCO3)CCN1C`, “inactive”. As for `CNC1(C)C2CCC(C2)C1(C)C` (stereo not given), the entry is “inactive”.

Consider `CCCCNc1c(C(=O)OCC)c(C)nc2c1cnn2CC`, for which the compound was classed as inactive.

Consider `O=C(CCCN1CCC(O)(c2cccc(C(F)(F)F)c2)CC1)c1ccc(F)cc1`, for which the compound was classed as inactive. In the case of `CSc1ccc(C(=O)c2[nH]c(=O)[nH]c2C)cc1`, the call was inactive.

Source of the values: PubChem BioAssay (NCATS).
